Measured potencies and affinities stand elsewhere. Activity calls are given as the source filed them. No cut-off is given here; in the data, nearly all actives have IC50 up to about 0.91 µM.
Each compound was assayed against Calcium-dependent protein kinase 4 (Plasmodium falciparum (isolate 3D7)) (UniProt Q8IBS5) (assay: PfCDPK4 kinase inhibitors, biochemical, TCAMS library (AID 1159588)). Settings: recombinant PfCDPK4, Kinase-Glo ATP depletion luminescence.
Chain of Calcium-dependent protein kinase 4 (Plasmodium falciparum (isolate 3D7)) (Q8IBS5 whole entry, looked up): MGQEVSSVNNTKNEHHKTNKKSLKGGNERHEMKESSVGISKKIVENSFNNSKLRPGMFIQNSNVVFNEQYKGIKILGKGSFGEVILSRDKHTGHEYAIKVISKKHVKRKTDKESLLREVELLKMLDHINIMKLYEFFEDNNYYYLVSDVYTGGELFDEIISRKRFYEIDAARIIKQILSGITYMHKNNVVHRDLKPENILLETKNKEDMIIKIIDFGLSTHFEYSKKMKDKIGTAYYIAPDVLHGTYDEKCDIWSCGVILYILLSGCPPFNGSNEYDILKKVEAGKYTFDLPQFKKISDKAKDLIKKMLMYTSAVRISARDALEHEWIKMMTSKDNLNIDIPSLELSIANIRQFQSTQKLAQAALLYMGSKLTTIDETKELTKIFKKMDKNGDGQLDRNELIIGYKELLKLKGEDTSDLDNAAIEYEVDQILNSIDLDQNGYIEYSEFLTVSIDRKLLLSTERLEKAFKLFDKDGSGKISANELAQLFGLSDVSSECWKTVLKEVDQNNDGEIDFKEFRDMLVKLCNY

| SMILES | outcome |
| --- | --- |
| CC[C@H](C)CNC(=O)c1cncc(-c2ccc(CNCCOc3ccccc3)cc2)c1 | inactive |
| COc1cccc(NC(=O)Nc2ccc(C)c(-c3ccc(C(=O)Nc4ccncc4)cc3)c2)c1 | inactive |
| CCCNCc1c(O)ccc2c(CNCCC)c(O)ccc12 | inactive |
| Clc1ncnc2ncn(Cc3cccc(Br)c3)c12 | inactive |
| CCN(CC)CCN(Cc1ccc(-c2ccc(C(F)(F)F)cc2)cc1)C(=O)c1ccc(-c2ccc(NC(=O)OC)cc2C)cc1 | inactive |
| CCNc1cc(C)nc(Nc2ccc(NC(=O)c3ccccc3)cc2)n1 | inactive |
| Cc1cccc2[nH]c(-c3cccc(-c4ccc(C(=O)NCc5ccccc5S(C)(=O)=O)cc4)c3)nc12 | inactive |
| CO/C(=C\C=C\c1cc2cc(Cl)c(Cl)cc2[nH]1)C(=O)NCCCCN1CCN(c2ccccc2OC)CC1 | inactive |
| COc1ccc(CNC2CCN(C)CC2)cc1-c1cccc(S(=O)(=O)NCc2ccccc2)c1 | inactive |
| O=C(c1cccc(Br)c1)N1CCN(c2ccc([N+](=O)[O-])c(NC3CC3)c2)CC1 | inactive |
| CN(C)CCNc1cc(-c2ccc3ccccc3c2)nc2ccccc12 | inactive |
| CC1(C)N=C(N)N=C(N)C1c1ccc(Cl)cc1 (stereo not given) | inactive |
| CCCCCCCc1c2c(C)c(C(=O)OCC)nc-2cc2n1CC(C)=C2C | inactive |
| COc1ccccc1Oc1c(N(C)S(=O)(=O)c2ccc(C(C)C)cc2)nc(C(F)(F)F)nc1N(C)S(=O)(=O)c1ccc(C(C)C)cc1 | inactive |
| Cc1ccc(CN2CCCN(Cc3cccc(C(=O)Nc4ccc(C(C)(C)C)cc4)c3)CC2)s1 | inactive |
| CCN(CC)C(=NCCCCCCN=C(NC(N)=NCc1ccc(Cl)cc1Cl)N(CC)CC)NC(N)=NCc1ccc(Cl)cc1Cl | inactive |
| CCCNCc1ccc(-c2ccc(CN(Cc3cccs3)C(=O)C3CCN(C)CC3)cc2)nc1 | inactive |
| O=C(Nc1cccc(-c2cccc(-c3nc4ccc(C(F)(F)F)cc4[nH]3)c2)c1)c1ccncc1 | inactive |
| CN(C)CCNC(=O)c1cccc(-c2cnc3ccc(NCc4ccc(Cl)c(Cl)c4)nn23)c1 | inactive |
| CC(C)(C)S[C@H]1S[C@H](SC(C)(C)C)[C@@H](OC(=O)c2ccccc2)C(OC(=O)c2ccccc2)[C@H]1OC(=O)c1ccccc1 (stereo not given in full) | inactive |

| SMILES | outcome |
| --- | --- |
| COC(=O)Cn1c(C2CCN(CC3CCN(C(=O)/C=C/c4ccc(Cl)c(Cl)c4)CC3)CC2)nc2ccccc21 | inactive |
| N#CCCN1CCN(Cc2cccc(-c3ccc(-c4nc5ccccc5[nH]4)s3)c2)CC1 | inactive |
| COc1ccc(-c2cccc(NC(=O)c3ccc(Cl)cc3)c2)cc1CN1CCNCC1 | inactive |
| CCCCCCOc1ccc(C(=O)N(Cc2ccccc2)c2c(-c3ccccc3)nc3cc(C)ccn23)cc1 | inactive |
| Fc1cccc(COc2ccc(-n3ccc4c(NCCCn5ccnc5)ncnc43)cc2Cl)n1 | inactive |
| COc1ccc(O)c(C(=O)c2cc(C(=O)NC3CCCCC3)c(=O)n(C3CCCCC3)c2)c1 | inactive |
| Cc1ccc(N(CCC(=N)N)Cc2ccccc2)cc1 | inactive |
| CC(C)Oc1ccccc1-c1csc(C(=O)NCC2CCN(Cc3ccc(C(C)(C)C)cc3)C2)c1 (stereo not given) | inactive |
| O=C1COc2ccc(CNC3CCC(O)(CCc4ccnc5cc6c(cc45)OCCO6)CC3)nc2N1 (stereo not given) | inactive |
| C#CCCC(=O)Nc1cccc(-c2cccc(-c3nc4ccc(C(F)(F)F)cc4[nH]3)c2)c1 | inactive |
| CC(=O)Oc1ccc(C(=O)Oc2ccccc2C#CC#N)cc1OC(C)=O | inactive |
| Cc1[nH]c(C)c(-c2ccc(-c3cccc(OC(F)(F)F)c3)nc2)c(=O)c1Cl | inactive |
| FC(F)(F)c1ccc2nc(-c3ccc(-c4ccc(CNCCN5CCNCC5)cc4)s3)[nH]c2c1 | inactive |
| CCCCCCP(=O)(COc1ccc(CCN(CC(O)COc2cccc3[nH]c(C(N)=O)cc23)CC(O)COc2cccc3[nH]c(C(N)=O)cc23)cc1)OCCCC (stereo not given) | inactive |
| C[C@@H]1CN(c2cnn(C/C=C/c3ccc(NC(=O)c4ccc(Cl)cc4)cc3)c(=O)c2Cl)C[C@H](C)N1 | inactive |
| Cc1noc(C)c1-c1cccc(CNCc2cccc(-c3cccc(-c4nc5c(C)cccc5[nH]4)c3)c2)c1 | inactive |
| CNCc1ccc(-c2ccc3ccnc(N)c3c2)cc1 | inactive |
| COc1ccc(Cc2cccc(C(C(=O)NCc3cc(Cl)cc(Cl)c3)N3CCN(C)CC3)c2)cc1 (stereo not given) | inactive |
| N#Cc1ccc2c(c1)CCN(CCC1CCC(NC(=O)/C=C/c3nc4ccccc4s3)CC1)CC2 (stereo not given) | inactive |
| O=C(NC1CCCCC1)N(Cc1ccc(-c2cccc(CNC3CCCC3)c2)cc1)C1CCN(Cc2ccccc2)CC1 | inactive |

— PubChem BioAssay
